From PubChem BioAssay
Six1-Eya2 blk – qHTS Assay for Inhibitors of the Six1/Eya2 Interaction | 0.56% of 360,000 active | activity change, % (no concentration beside the values) | AID 651725, 2012 | AlphaScreen GST-Six1/His-Eya2 binding, biochemical; stronger effect = lower value | Homeobox protein SIX1 (Homo sapiens) + Protein phosphatase EYA2 (Homo sapiens), …; in the data active = activity change below about -65%; inconclusive = mostly about -30% to -63%
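Six1/Eya2 binding was read as AlphaScreen signal after compounds were pinned into GST-Six1 plus His-tagged Eya2 (5X stock 250/500 nM) in pH 8.0 Tris/NaCl/TCEP buffer, beads added, then incubated 1 h, 37 C, dark.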
Gal4-VP16 FLuc – VP16 counterscreen qHTS for inhibitors of ROR gamma transcriptional activity. Potency, µM (highest dose often 53.6 µM), actives largely listed as inhibitors. Drosophila S2 Gal4-VP16 UAS-luciferase, luminescence, 20 h. 3.5% of 310,000 active;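 note: Gal4-VP16 expression switched on by copper sulfate through the metallothionein promoter; nearly all actives have a fitted effect of over 50% in size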
RORgamma inh – qHTS for inhibitors of ROR gamma transcriptional activity; Nuclear receptor ROR-gamma (Mus musculus), P51450; Drosophila S2 Gal4-RORgamma UAS-luciferase reporter, 20 h; Potency, µM (top dose mostly 53.6 µM), hits mostly inhibitors; 5.4% of 310,000 active; AID 2551, 2010; note: nearly all actives have a fitted effect of over 60% in size
Target sequence (P51450 whole entry, looked up, the tested form may be a part): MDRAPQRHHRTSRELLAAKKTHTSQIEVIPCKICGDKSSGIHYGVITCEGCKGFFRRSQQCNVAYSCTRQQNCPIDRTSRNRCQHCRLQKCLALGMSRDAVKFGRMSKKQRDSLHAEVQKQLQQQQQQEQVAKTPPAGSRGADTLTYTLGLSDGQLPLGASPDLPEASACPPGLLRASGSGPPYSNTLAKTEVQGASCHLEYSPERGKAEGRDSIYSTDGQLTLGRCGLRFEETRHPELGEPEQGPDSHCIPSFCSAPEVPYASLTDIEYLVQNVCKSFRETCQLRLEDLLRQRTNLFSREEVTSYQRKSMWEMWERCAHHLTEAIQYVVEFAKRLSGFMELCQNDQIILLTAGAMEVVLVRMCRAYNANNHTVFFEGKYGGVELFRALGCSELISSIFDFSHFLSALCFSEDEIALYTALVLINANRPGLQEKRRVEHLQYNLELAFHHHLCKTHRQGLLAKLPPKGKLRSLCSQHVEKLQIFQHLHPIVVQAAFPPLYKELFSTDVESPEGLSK
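Luminescence from a UAS-regulated Photinus luciferase reporter in stably transfected Drosophila Schneider cells is measured; decreased signal marks ROR gamma inhibition. Fusion expression is induced by 700 uM copper sulfate for 20 hr.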
PKM2 activator – qHTS Assay for Activators of Human Muscle isoform 2 Pyruvate Kinase; Pyruvate kinase PKM (Homo sapiens), P14618; purified PKM2, Kinase-Glo ATP luminescence, activation; response scale: 0% is enzyme alone, no compound; Potency, µM (highest dose often 57.5 µM), usual class: activators; 0.34% of 260,000 active; AID 1631, 2009; note: nearly all actives have a fitted effect of over 55% in size
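Purified hPK-M2 (>95% pure) converted ADP (0.1 mM final) to ATP with 0.5 mM PEP in 50 mM imidazole pH7.2, KCl, MgCl2, Tween 20, BSA; 1 h at room temperature. ATP detected by Kinase-Glo luminescence.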
CtBP-E1A blk – qHTS Assay for Inhibitors of the CtBP/E1A Interaction; AlphaScreen GST-E1A/His-CtBP binding, 1536-well; stronger effect = lower value; activity change, % (concentration not given with the values); 0.49% of 340,000 active; CtBP / adenovirus E1A interaction (AlphaScreen); in the data active = activity change below about -65%; inconclusive = mostly about -30% to -63%
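Steps: dispense buffer (Tris pH 8.0, NaCl 300 mM, TCEP 1 mM, BSA, Tween 20); add 5X protein mix (GST-E1A, His-CtBP, 125 nM each); pin 23 nL compound; 2 h at 37 °C, dark; add 5X beads (50 ug/mL); 1 h; read.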
A number is an active result; n = inactive; u = inconclusive; x = not tested or not shown; ! = a repeat was not active; [ ] = another dose, or the depositor's remark. An excerpt weighted towards active compounds, which were near 5.6% of everything screened. Unless noted, calls come from the whole dose curve; as a rule, active = well fitted curve in the direction sought with a large enough effect; inconclusive = small, poorly fitted or top-dose-only effect, or another doubt; inactive = no such curve, though single readings can be large; an effect the other way counts as inactive or inconclusive.

SMILES | Six1-Eya2 blk | Gal4-VP16 FLuc | RORgamma inh | PKM2 activator | CtBP-E1A blk
CN(C)c1ccc(/C=C2\CCCN=C2c2cccnc2)cc1 | x | n | n | n | x
O=C1C=CC(=O)C(Cl)=C1 | x | u | 11.2µM | x | x
COc1ccc2c(c[n+](C)c3c4cc5c(cc4ccc23)OCO5)c1OC | x | 8.91µM! | 7.08µM | x | x
CC(=O)OC1CCC23C(=O)OC45CCC(C6=CC(=O)OC6)C4(C)CCC2C5CCC3(O)C1 (configuration not stated) | x | n | n | x | x
CCn1ccnc1CN1CCCC(C(=O)c2cccc(C(F)(F)F)c2)C1 (configuration not stated) | n | 10µM | 2µM | n | n
BrCCBr | x | n | n | x | x
CCCC1COC(Cn2cncn2)(c2ccc(Cl)cc2Cl)O1 (configuration not stated) | n | 18µM! | u | n | n
Clc1ccc(-c2nc3ccc(Cl)cn3c2CN2CCCCC2)cc1 | n | n | 5.01µM | x | n
O=C(Cc1ccccc1)N1CCN(Cc2ccccc2Cl)CC1 | n | n | n | x | x
Cc1cc([N+](=O)[O-])c2ccccc2[n+]1[O-] | n | 3.55µM | u | n | x
C[C@]12CC[C@@H]3c4cc(O)c(O)cc4CC[C@H]3[C@@H]1CC[C@@H]2O | n | u | 12.6µM | u | n
COC(=O)NC/C=C\c1nc(CC/C=C\C(=O)O[C@H]2C[C@H]3CC(=O)O[C@@H](/C=C\CC(C)C)C[C@@H]4CC[C@H](C)[C@H](C[C@@H](OC)C[C@H](C2)O3)O4)co1 | x | u | 0.0056µM | x | x
CCC1/C=C/C=CCC(C)C(O)[C@@](C)(O)C(=O)C(C)C(O)C(C)C(=O)C(C)C(O)C(C)C=CC(=O)O[C@H]2C(C)C(CC1)O[C@]1(CCC(C)C(CC(C)O)O1)C2C (some centres not stated) | x | 50.1µM | 0.0006µM | x | x
Cc1cccc(-n2c(C)nc3ccccc3c2=O)c1C | n | n | n | n | n
O=C1NC(=O)N(c2ccc3c(c2)OCO3)C(=O)/C1=C/c1cccs1 | n | u | n | 11.2µM | n
COC(=O)C(O)(c1ccc(NC(=S)NC(=O)c2ccccc2)cc1)C(F)(F)F (configuration not stated) | n | u | 10µM | n | n
Cc1cccc(-n2c(C)n[nH]c2=S)c1C | n | u | 15.8µM | n | n
O=[N+]([O-])c1ccc(Cl)c([N+](=O)[O-])c1 | n | x | x | x | n
Nc1ccc([N+](=O)[O-])cc1N | x | n | n | x | x
O=C(Nc1ccc(Br)cc1C(=O)O)c1ccc2c(c1)C(=O)N(Cc1ccccc1)C2=O | n | u | 10µM | n | n
COc1cc(/C=N/n2cnnc2)ccc1OC(=O)N(C)C | n | n | u | n | n
CCOC(=O)N(C)C(=O)CSP(=S)(OCC)OCC | x | n | n | x | x
COC(=O)/C(C)=C\CC12OC(C)(C)C3CC(C=C4C(=O)c5c(OC)c6c(c(CC=C(C)C)c5OC431)OC(C)(CCC=C(C)C)C=C6)C2=O (configuration not stated) | x | n | u | x | x
COc1cccc([C@@]2(O)CCCCC2CN(C)C)c1 (some centres not stated) | x | n | n | x | x
CCC(C(=O)O)C1CCC(C)C(C(C)C(O)C(C)C(=O)C(CC)C2OC3(C=CC(O)[C@@]4(CC[C@](C)(C5CC[C@@](O)(CC)C(C)O5)O4)O3)C(C)CC2C)O1 (some centres not stated) | x | 2.24µM | 1.78µM | x | x
SMILES | Six1-Eya2 blk | Gal4-VP16 FLuc | RORgamma inh | PKM2 activator | CtBP-E1A blk
Cc1ncc(CN2CCCC(C(=O)c3cccc(OC(C)C)c3)C2)s1 (configuration not stated) | n | n | u | n | n
ClCCCCl | x | n | n | x | x
O=C(c1cccc(C(F)(F)F)c1)C1CCCN(Cc2ncc[nH]2)C1 (configuration not stated) | n | 16µM | n | n | n
CCCN1CCCC2Cc3[nH]ncc3CC21 (configuration not stated) | x | n | n | x | x
CCCCn1c(-c2nn(C)cc2Cl)n[nH]c1=S | n | u | 12.6µM | n | n
CCCCn1c(=O)c(C(=O)Nc2ncccc2C)c(O)c2ccccc21 | n | u | u | n | n
C=CCC1(C(C)CCC)C(=O)N=C(S)NC1=O (configuration not stated) | x | n | 10µM | x | x
COC(=O)CCCc1[se]c2ccccc2c1I | x | n | n | x | x
Cc1cc(NC(=O)CCl)no1 | n | u | 2.51µM | n | n
Cc1ccc(/C=C2\C(=O)NC(=S)N(c3cccc(F)c3)C2=O)o1 | n | n | 11.2µM | n[11.5 µM] | x
Cc1ccc(-n2c(/C=C/c3ccccn3)nc3ccccc3c2=O)cc1 | n | n | n | x | n
O=C(Oc1cccc2cccnc12)c1ccccc1 | x | u | 1.4µM | x | x
O=C(Nc1nnc(-c2ccco2)o1)c1cccc2ccccc12 | n | n | 0.0316µM | n | n
Cc1ccsc1/C=N/NC(=O)c1cccc(S(=O)(=O)Nc2ccccc2Cl)c1 | n | 3.16µM | 2.51µM | n | u
S=C1Nc2ccccc2Sc2ccccc21 | n | 5.01µM | 2µM | n | n
Cc1ccc(N2C(=O)NC(=O)/C(=C/c3ccc(-c4ccc(C(=O)O)c(Cl)c4)o3)C2=O)cc1 | n | n | n | 25.1µM | n
CN1CCN(Cc2nc3ccccc3c(=O)[nH]2)CC1 | n | n | n | n | n
C(CCOCC1CO1)COCC1CO1 (configuration not stated) | x | n | n | x | x
CCCN1CCCC2Cc3nc(N)ncc3CC21 (configuration not stated) | x | n | n | x | x
COc1ccc(OC)c(N2C(=O)/C(=C/c3ccco3)C(=O)NC2=S)c1 | -70.6 | n | n | x | n
CC(C)(C)OOC(=O)c1ccccc1 | x | n | n | x | x
COc1cc([N+](=O)[O-])c2nc(C)ccc2c1[N+](=O)[O-] | n | x | x | x | n
O=C(CCS(=O)(=O)c1ccccc1)Nc1nnc(-c2ccco2)o1 | n | u | u | n | n
O=C(c1ccc(Cl)cc1)C1CCCN(Cc2ccon2)C1 (configuration not stated) | n | n | n | n | x
O=C1C(=O)c2ccccc2-c2ccccc21 | n | 3.16µM | 2µM | n | u
SMILES | Six1-Eya2 blk | Gal4-VP16 FLuc | RORgamma inh | PKM2 activator | CtBP-E1A blk
CC1OC(OC2C(O)CC(OC3C(O)CC(OC4CCC5(C)C(CCC6C5CCC5(C)C(C7=CC(=O)OC7)CCC65O)C4)OC3C)OC2C)CC(O)C1O (configuration not stated) | x | n | 1.12µM | x | x
COc1ccc(C(=O)C2CCCN(C3CSCCSC3)C2)c(C)c1 (configuration not stated) | n | n | 10µM | n | n
Nc1ccc(CC(N)c2csc(Nc3ncccn3)n2)cc1 (configuration not stated) | -67 | x | x | x | -75
Cc1c(N=Cc2c(O)n(C)c(=O)[nH]c2=O)c(=O)n(-c2ccccc2)n1C | n | n | n | n | x
C=C(Cl)CCl | x | n | n | x | x
CO[C@H]1[C@@H](O)CC(OC2[C@@H](O)CC(OC3[C@@H](O)C[C@H](OC4CC[C@@]5(C)C(CCC6C5CC(O)[C@]5(C)[C@H](C7=CC(=O)OC7)CCC65O)C4)O[C@@H]3C)O[C@@H]2C)O[C@@H]1C (some centres not stated) | x | n | 2.51µM | x | x
CCCCC(CC)COC(=O)c1ccc(C(=O)OCC(CC)CCCC)c(C(=O)OCC(CC)CCCC)c1 (configuration not stated) | x | n | n | x | x
